# Assay results: the supplement of paper PMC8728848
# Shown is part of a subset that was picked to be rich in the strongest signals.
# How the values were obtained:
# Test in all cases: glycan array binding signal (z-score within array); higher = stronger binding
# Conditions in all cases: glycan notation: IUPAC condensed, linker removed
# [1] = biological target: Fuc(a1-2)Gal(b1-3)GalNAc(a1-3)[Fuc(a1-2)]Gal(b1-4)GlcNAc
# Summary of the method: (§1)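 Glycan array data came from 3228 arrays in the Consortium for Functional Glycomics database, and only arrays with an available protein sequence were kept. Glycan names were put into IUPAC-condensed notation, and columns mapping to the same glycan were averaged. The binding signal is a within-array Z-score, averaged across arrays of one protein sequence run at different concentrations or buffers and across linkers. A negative Z-score can be read as non-binding.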
# [2] = biological target: Fuc(a1-2)Gal(b1-3)[Fuc(a1-4)]GlcNAc(b1-2)Man(a1-3)[Fuc(a1-2)Gal(b1-3)[Fuc(a1-4)]GlcNAc(b1-2)Man(a1-3)]Man(b1-4)GlcNAc(b1-4)GlcNAc
# Summary of the method: as §1
# [3] = biological target: Fuc(a1-2)Gal(b1-4)GlcNAc(b1-2)[Fuc(a1-2)Gal(b1-4)GlcNAc(b1-4)]Man(a1-3)[Fuc(a1-2)Gal(b1-4)GlcNAc(b1-2)Man(a1-6)]Man(b1-4)GlcNAc(b1-4)GlcNAc
# Summary of the method: as §1
# [4] = biological target: Fuc(a1-2)Gal(b1-4)GlcNAc(b1-6)GalNAc
# Summary of the method: as §1
# [5] = biological target: Fuc(a1-2)Gal(b1-4)[Fuc(a1-3)]GlcNAc(b1-2)Man(a1-3)[Fuc(a1-2)Gal(b1-4)[Fuc(a1-3)]GlcNAc(b1-2)Man(a1-6)]Man(b1-4)GlcNAc(b1-4)[Fuc(a1-6)]GlcNAc
# Summary of the method: as §1
# [6] = biological target: Fuc(a1-2)Gal(b1-4)[Fuc(a1-3)]GlcNAc(b1-3)GalNAc
# Summary of the method: as §1
# [7] = biological target: Fuc(a1-2)Gal3S(b1-4)GlcNAc
# Summary of the method: as §1
# Fuc(a1-2)[Gal(a1-3)]Gal = biological target: Fuc(a1-2)[Gal(a1-3)]Gal
# Summary of the method: as §1
# [8] = biological target: Fuc(a1-2)[Gal(a1-3)]Gal(b1-3)GlcNAc(b1-2)Man(a1-3)[Fuc(a1-2)[Gal(a1-3)]Gal(b1-3)GlcNAc(b1-2)Man(a1-6)]Man(b1-4)GlcNAc(b1-4)[Fuc(a1-6)]GlcNAc
# Summary of the method: as §1
# [9] = biological target: Fuc(a1-2)[Gal(a1-3)]Gal(b1-4)GlcNAc(b1-2)Man(a1-3)[Fuc(a1-2)[Gal(a1-3)]Gal(b1-4)GlcNAc(b1-2)Man(a1-6)]Man(b1-4)GlcNAc(b1-4)GlcNAc
# Summary of the method: as §1
# [10] = biological target: Fuc(a1-2)[GalNAc(a1-3)]Gal(b1-3)GlcNAc(b1-2)Man(a1-3)[Fuc(a1-2)[GalNAc(a1-3)]Gal(b1-3)GlcNAc(b1-2)Man(a1-6)]Man(b1-4)GlcNAc(b1-4)[Fuc(a1-6)]GlcNAc
# Summary of the method: as §1
# [11] = biological target: Fuc(a1-2)[GalNAc(a1-4)]Gal(b1-4)GlcNAc
# Summary of the method: as §1
# Fuc(a1-3)GlcNAc = biological target: Fuc(a1-3)GlcNAc
# Summary of the method: as §1
# [12] = biological target: Fuc(a1-3)[Gal(b1-4)]GlcNAc(b1-6)GalNAc
# Summary of the method: as §1
# [13] = biological target: Fuc(a1-3)[Gal(b1-4)]GlcNAc6S
# Summary of the method: as §1
# [14] = biological target: Fuc(a1-3)[GalNAc(b1-4)]GlcNAc6S
# Summary of the method: as §1
# Gal(a1-3)Gal(b1-4)Glc = biological target: Gal(a1-3)Gal(b1-4)Glc
# Summary of the method: as §1
# [15] = biological target: Gal(a1-3)[Gal(a1-4)]Gal(b1-4)GlcNAc
# Summary of the method: as §1
# Gal(b1-3)GlcNAc(b1-2)Man = biological target: Gal(b1-3)GlcNAc(b1-2)Man
# Summary of the method: as §1
# [16] = biological target: Gal(b1-3)GlcNAc(b1-3)Gal(b1-4)Glc
# Summary of the method: as §1
# Gal(b1-4)Glc = biological target: Gal(b1-4)Glc
# Summary of the method: as §1
# [17] = biological target: Gal(b1-4)GlcNAc(b1-3)Gal(b1-4)GlcNAc(b1-2)Man(a1-3)[Gal(b1-4)GlcNAc(b1-3)Gal(b1-4)GlcNAc(b1-2)Man(a1-6)]Man(b1-4)GlcNAc(b1-4)GlcNAc
# Summary of the method: as §1
# [18] = biological target: Gal(b1-4)GlcNAc(b1-3)Gal(b1-4)GlcNAc(b1-3)Gal(b1-4)GlcNAc(b1-2)Man(a1-3)[Gal(b1-4)GlcNAc(b1-3)Gal(b1-4)GlcNAc(b1-3)Gal(b1-4)GlcNAc(b1-2)Man(a1-6)]Man(b1-4)GlcNAc(b1-4)GlcNAc
# Summary of the method: as §1
# Gal3S(b1-4)Glc = biological target: Gal3S(b1-4)Glc
# Summary of the method: as §1
# Gal3S4S(b1-4)GlcNAc = biological target: Gal3S4S(b1-4)GlcNAc
# Summary of the method: as §1
# GalNAc6S(b1-4)GlcNAc = biological target: GalNAc6S(b1-4)GlcNAc
# Summary of the method: as §1
binder,measurement,setting,value
PX14375A-pdi-503-28-503 (Parabacteroides distasonis) (protein) PLGSPEAGDISEERQAFLRLTAVYSVMKDFRYTWSMQCFGDVLSNDATYSGSSNDAQTFTLLENYQYQADHTEILNKYRYSYQCINKANLFIRDMEMADDALFSKYDKEQMIGEAKFIRAYTYFELVKTFGGVPCYTGVLDLDHERLGRASVEEIYSVIEQDLNDAVSVLPKKSEVANYESSYAGRITKGAAIAMQTRIYLYEKKYDEVKKAFEKFQNECGGEYSLVAPEDYTWQFSLDGEHCSSSILEVNMYNSSTQSSYNVNNGNRHVLMSMPRNMTIGFGCAQPTQALADAYDAEGDVIRKKTTLLSTEEAIEIETAAKGDVAPVTDDRTGWYNRKLYLAPGQREENRGNNQPTNLRLIRLAEVYLNYAEACYFSGDIANAQKYLNEVRSHVNLAPKNHTGSQLFEDIMNERHLEFGMEGFRFFDVVRVGWGEKVFNGTKKAEFGAKTPFSAGAEVLPIPQTEIDISDGLITN,glycan array binding signal (z-score),[1],-1
same,glycan array binding signal (z-score),[2],0.809
same,glycan array binding signal (z-score),[3],1.43
same,glycan array binding signal (z-score),[4],0.828
same,glycan array binding signal (z-score),[5],-0.25
same,glycan array binding signal (z-score),[6],-0.279
same,glycan array binding signal (z-score),[7],0.279
same,glycan array binding signal (z-score),Fuc(a1-2)[Gal(a1-3)]Gal,0.139
same,glycan array binding signal (z-score),[8],1.43
same,glycan array binding signal (z-score),[9],-0.223
same,glycan array binding signal (z-score),[10],-0.166
same,glycan array binding signal (z-score),[11],-0.304
same,glycan array binding signal (z-score),Fuc(a1-3)GlcNAc,-0.753
same,glycan array binding signal (z-score),[12],-0.205
same,glycan array binding signal (z-score),[13],0.08
same,glycan array binding signal (z-score),[14],0.949
same,glycan array binding signal (z-score),Gal(a1-3)Gal(b1-4)Glc,-0.124
same,glycan array binding signal (z-score),[15],2.05
same,glycan array binding signal (z-score),Gal(b1-3)GlcNAc(b1-2)Man,-0.555
same,glycan array binding signal (z-score),[16],10.3
same,glycan array binding signal (z-score),Gal(b1-4)Glc,-0.065
same,glycan array binding signal (z-score),[17],5.38
same,glycan array binding signal (z-score),[18],2.49
same,glycan array binding signal (z-score),Gal3S(b1-4)Glc,-0.196
same,glycan array binding signal (z-score),Gal3S4S(b1-4)GlcNAc,-0.718
same,glycan array binding signal (z-score),GalNAc6S(b1-4)GlcNAc,-0.507
